# In the library only some 20% were active in any assay of this set; here they are far more common.
# Pf growth 96h – inhibits malaria parasite growth, 96 h; 320,000 compounds, 6.9% hits; Potency, µM (top dose mostly 28.7 µM), for the others: at the highest dose activity change, negative = inhibition, actives largely listed as inhibitors; P. falciparum luciferase reporter growth, 96 h; note: potency is the fitted concentration of half-maximal effect; % is set by controls: 0 for no effect and ±100 for the full control effect
#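 Infected RBCs, 2% Hct / 0.05% parasitemia final; luciferase-reporter P. falciparum; cpd 96 h, 37 C, 5% CO2; luciferase detection reagent; luminescence.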
# CHX counter – counter-screen hit for Shiga toxin inhibitors, cycloheximide; cell reporter, cycloheximide protein synthesis inhibition counterscreen; max response, %; 300,000 compounds, 12% hits; in the data active = max response mostly above about 13%, no sharp cut-off; inactive = mostly below about 14%; note: read at 38.3 µM for the half of the compounds with a filed dose; 0% is about no effect
# Shiga toxin inh – blocks Shiga toxin action in Vero cells | AID 2315 | Vero cells, Shiga toxin protein synthesis inhibition reporter | inhibition, % at 38.7 µM | 290,000 compounds, 9.2% hits; in the data active = inhibition mostly above about 28%, no sharp cut-off; inactive = mostly below about 43%; note: 0% is about no effect
# Pf growth 48h – P. falciparum growth inhibition at 48 hours (one generation) | P. falciparum luciferase growth in erythrocytes, 48 h | Potency, µM (top dose mostly 28.7 µM), for inactives: at the top dose activity change, negative = inhibition, hits mostly inhibitors | 310,000 compounds, 5.9% hits; note: potency is the fitted concentration of half-maximal effect; % is set by controls: 0 for no effect and ±100 for the full control effect
#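 Parasite viability was followed by luminescence of a genomically integrated firefly luciferase. Cultures held 0.1% parasitemia at 2% hematocrit (final), incubated under 5% CO2 at 37 C.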
# HCMV inh – human cytomegalovirus inhibition | HFF cells, HCMV-luciferase reporter, 72 h; active compounds read low | activity change, negative = inhibition, % at 57.5 µM | 410,000 compounds, 4.5% hits | AID 1259415; in the data active = activity change below about -60%; inconclusive = no clear call, values can overlap the other calls; inactive = above about -39%; note: % is set by controls: 0 for no effect and ±100 for the full control effect
#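 Inhibition of viral replication was scored as loss of reporter luminescence in HFFs infected with HCMV-luciferase (MOI 1 PFU/cell) for 72 h; compounds tested at 2 doses, normalized to buffer and Salinomycin controls.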
# * = called active by the depositor; i = inactive; u = inconclusive; x = no result given; + = active, no number. Unless noted, calls come from the whole dose curve; as a rule, active = well fitted inhibition curve with a large enough effect; inconclusive = small, poorly fitted or top-dose-only effect, or another doubt; inactive = no such curve, though single readings can be large or run the other way.
SMILES,Pf growth 96h,CHX counter,Shiga toxin inh,Pf growth 48h,HCMV inh
CC1(C)Cc2c(cnn2-c2ccccc2)C(NC(=O)CCCN2CCCCC2=O)C1 (configuration not stated),6.57µM*,16.5,-7.0,-8.3%,-13.2
CCN(CC)CCNC(C(=O)OCCC(C)C)c1ccccc1 (configuration not stated),13.5µM*,x,x,16.9µM*,x
CC(C)c1nc(N2CCN(C(=O)c3ccco3)CC2)c2c3c(sc2n1)CCCC3,15.4%,-0.5,-3.0,10.4µM*,-9.1
COc1cccc(-c2nnc(NC(=O)c3ccccc3Br)o2)c1,126.3%,35.3*,65.9*,78.0%,19.3
CC(=O)Nc1ccc(-c2cn3ccsc3n2)cc1,10.4µM*,30.4*,62.3*,229.5%,77.2
COc1cccc(OC)c1C(=O)Nc1nc(COc2ccccc2)cs1,44.5%,9.7,28.3,119.0%,-31.5
O=C1CCCCC1C(O)c1ccc(Cl)cc1 (configuration not stated),0.0%,-2.8,-5.1,16.0%,x
CCC(C)n1c(=N)c(C(=O)NC2CCCCC2)cc2c(=O)n3cc(C)ccc3nc21 (configuration not stated),x,x,x,x,2.2
COC(=O)CC1Oc2ccc(F)cc2-n2cc(-c3ccc(Cl)cc3)nc21 (configuration not stated),x,x,x,x,-28.6
Cc1cc(N2CCCC(C(=O)Nc3ccc4c(c3)CCC4)C2)n2ncnc2n1 (configuration not stated),15.6%,-2.6,-3.2,-19.4%,-27.4
CCn1cc(CN2CCCC(C(=O)Nc3ccc(-c4cscn4)cc3)C2)c(C)n1 (configuration not stated),u,7.5,5.9,-29.2%,-26.2
Cc1cc(C(=O)COC(=O)c2n[nH]c3ccccc23)c(C)n1CC1CCCO1 (configuration not stated),i,37.7*,44.4,334.9%,7.4
Cc1cccc(CN2CCN(Cc3ccc(Cl)cc3)CC2)c1,u,-3.9,-11.8,x,4.2
CC(C)(C)OC(=O)N1CCc2onc(-c3ccc(-n4cc(C5=CCCCC5)nn4)cc3)c2C1=O,x,x,x,x,78.5
Cc1cccc(C)c1-n1nnnc1C(c1ccccc1)N1CCN(C/C=C/c2ccccc2)CC1 (configuration not stated),x,x,x,x,-27.7
CC1(C)CCC[C@]2(C)[C@H]3Cc4cc(O)ccc4O[C@]3(C)CC[C@@H]12,x,x,x,x,-87.9*
CN(Cc1ccccc1)[C@@H]1CC[C@@]23CCCN2C(=O)CCC[C@H]3[C@H]1Cc1ccccc1,x,x,x,x,30.1
CCCSc1ncc(Cl)c(C(=O)Nc2scc(-c3ccc(C)cc3)c2C(=O)OCC)n1,x,x,x,x,-22.4
O=C(NCc1ccccc1Cl)c1cc2cccc3c2n1CCS3,x,x,x,x,0.0
CCOc1ccc(NC(=O)c2ccc3nccnc3c2)cc1,x,51.7*,62.5,102.5%,8.7
O=C(Cn1nnc2ccccc21)c1cccc([N+](=O)[O-])c1,u,3.0,5.7,5.2%,-18.1
CCOc1ccccc1N(C(=O)CNC(=O)c1ccco1)C(C(=O)NC1CCCC1)c1ccncc1 (configuration not stated),u,-1.0,-1.9,u,-61.1*
CCC(c1nnnn1Cc1ccc(F)cc1)N(CCCO)Cc1cc2cc3c(cc2[nH]c1=O)OCO3 (configuration not stated),x,-4.1,-9.9,-23.6%,-12.3
COc1ccc2nc3sc(C(=O)Nc4ccccc4F)cc3cc2c1,x,x,x,x,5.9
CC(C)Cc1csc(NC(=O)c2ccc(Cl)cc2)c1C(=O)O,-14.1%,-2.2,-6.0,-1.1%,11.2
SMILES,Pf growth 96h,CHX counter,Shiga toxin inh,Pf growth 48h,HCMV inh
CCN(CC)C(=O)c1sc2nc(-c3ccc(OC)cc3)cn2c1C,u,38.1*,77.2*,248.9%,29.8
O=C(O)c1cccc2c1C(=O)N(c1ccccc1)C2,52.9%,16.5,-0.9,u,-5.2
Cc1ccc(S(=O)(=O)N2CCCCC2C(=O)NCc2ccco2)cc1 (configuration not stated),5.22µM*,0.2,21.6,u,43.3
CC1(C)c2ccccc2N2CCC(=O)NC21/C=C/c1ccco1 (configuration not stated),10.4µM*,1.4,1.1,u,3.6
O=C(N[C@@H](Cc1ccccc1)C(=O)OCc1ccccc1)c1nc[nH]c1C(=O)N1CCc2ccccc2C1,39.5%,18.1*,16.2,u,27.7
O=C1CSC2=NCN(c3ccc4c(c3)OCO4)CN12,x,34.9*,96.3*,28.4%,20.3
COc1ccc(CNC(=O)c2[nH]c(C)c(C(C)=O)c2C)cc1,u,-0.7,17.8,14.7µM*,-15.1
C=Cc1ccc(Cn2c(C(=O)O)c(CNCc3ccc(F)cc3)c3ccc(C)cc32)cc1,x,x,x,x,-91.2*

# High-throughput results: PubChem BioAssay, National Center for Advancing Translational Sciences (NCATS)
